Experimental findings from PubChem BioAssay (EPA / NIEHS) are described below.

Inconclusive results are not listed. The source holds several records for some structures; these can differ, active in one and inactive in another. Active and inactive are the calls of the source. The calls were made as follows, unless noted: active = hit-call score of the fitted dose curve at least 0.9, where 1 is the maximum; inconclusive = response in the unintended direction; inactive = score below 0.9.

The target of assay [1] is Estrogen receptor beta (Homo sapiens) (UniProt Q92731). Put plainly: OT_ER_ERbERb_1440: Odyssey Thera (OT) 24-hour HEK293T Protein-Complementation Assay for Estrogen Receptor-beta/-beta Homodimer (AID 2283380).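 Also: scored as signal increase over DMSO baseline for both agonists and antagonists.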 In a few lines: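 HEK293T cells stably expressing ER beta LBD (aa 310-547) homodimer fragment-complementation reporter, dosed 24 h. Cells formaldehyde-fixed, Draq5-stained; gain in nuclear (agonist) or nuclear plus cytoplasmic (antagonist) fluorescence versus DMSO read by laser scanning cytometry.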

The target in assay [2] is Retinoic acid receptor RXR-alpha (Homo sapiens) (UniProt P19793). Put plainly: OT_NURR1_NURR1RXRa_0480: Odyssey Thera (OT) 8-hour HEK293T Protein Complementation Assay for Nurr1/retinoid X receptor (RXR) (AID 2283385). A digest of the protocol:
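Interaction of Nurr1 with RXRα read as reconstituted reporter fluorescence in a HEK293T fragment-complementation system, 8 h post-treatment; increase over DMSO baseline analysed.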

The target of assay [3] is Peroxisome proliferator-activated receptor gamma (Homo sapiens) (UniProt P37231). As to the kind of experiment: OT_PPARg_PPARgSRC1_0480: Odyssey Thera (OT) 8-hour Protein-Complementation Assay for Peroxisome Proliferator-activated Receptor Gamma / SRC-1 Co-activator (AID 2283387).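 Also: nuclear to cytoplasmic split Venus YFP fluorescence ratio reporting PPARg SRC-1 interaction.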 In a few lines:
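HEK293T transiently transfected with PPARg and SRC-1 fused to Venus YFP fragments, compounds 8 h at 37C. Fixed, Draq5-stained cells imaged; nuclear/cytoplasmic 488 nm fluorescence ratio over at least 350 cells per image; gain fitted versus DMSO.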

Assay [4] shares this target. As to the kind of experiment: OT_PPARg_PPARgSRC1_1440: Odyssey Thera (OT) 24-hour Protein-Complementation Assay for Peroxisome Proliferator-activated Receptor Gamma/ SRC-1 Co-activator (AID 2283388). In a few lines: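 Readout: nuclear-to-cytoplasmic 488 nm fluorescence ratio, ≥350 cells per image, 8 images per well, after 24 h compound exposure of HEK293T expressing PPARg/SRC-1 split-YFP fusions. Activity fitted in positive direction against DMSO.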

Assay [5] in a line: CEETOX_H295R_11DCORT: CeeTox H295R High-throughput Steroidogenesis Assay for 11-Deoxycortisol (11DCORT) (AID 2283432; active = hit-call score of the fitted dose curve at least 0.9, where 1 is the maximum; inactive = score below 0.9;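 as to AC50: 11-deoxycortisol secreted into the medium measured by LC-MS/MS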). The settings on record: actives raise or lower the signal. In a few lines:
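H295R cells prestimulated 48 h with 10 uM forskolin, then exposed 48 h to chemical in 0.1% DMSO. 11-Deoxycortisol in medium quantified by HPLC-MS/MS after MTBE extraction; bidirectional fit versus DMSO. MTT viability read in same wells.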

The nature of assay [6]: CEETOX_H295R_OHPREG: CeeTox H295R High-throughput Steroidogenesis Assay for OH-Pregnenolone (OHPREG) (AID 2283434; active = hit-call score of the fitted dose curve at least 0.9, where 1 is the maximum; inactive = score below 0.9). The settings on record: actives raise or lower the signal. A digest of the protocol: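 H295R, 10 uM forskolin pre-stim 48 h; test chemical 48 h, 0.1% DMSO final. MTBE extraction, reverse-phase C18 HPLC-ESI+ MS/MS of medium. Gain/loss vs DMSO; viability by MTT in same wells.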

Assay [7] is described as follows: CEETOX_H295R_OHPROG: CeeTox H295R High-throughput Steroidogenesis Assay for OH-Progesterone (OHPROG) (AID 2283435; active = hit-call score of the fitted dose curve at least 0.9, where 1 is the maximum; inactive = score below 0.9;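 as to AC50: 17alpha-hydroxyprogesterone secreted into medium measured by HPLC-MS/MS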). The settings on record: actives raise or lower the signal. In a few lines:
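Medium steroid levels read by LC-MS/MS after 48 h chemical treatment (0.1% DMSO) of human adrenal H295R cells that had been forskolin-primed (10 uM, 48 h). Gain or loss fitted against DMSO; MTT cytotoxicity checked per well.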

Assay [8] can be described thus: CEETOX_H295R_CORTIC: CeeTox H295R High-throughput Steroidogenesis Assay for Corticosterone (CORTIC) (AID 2283437; active = hit-call score of the fitted dose curve at least 0.9, where 1 is the maximum; inactive = score below 0.9;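 also: corticosterone secreted into medium quantified by mass spectrometry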;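 as to AC50: human H295R adrenal cells prestimulated with forskolin before chemical exposure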). The settings on record: actives raise or lower the signal. A digest of the protocol:
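48 h forskolin (10 uM) prestim, then 48 h chemical exposure, final DMSO 0.1%. Readout: corticosterone in medium by LC-MS/MS after MTBE extraction. Gain/loss fit vs DMSO; MTT viability in same wells.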

Assay [9] is described as follows: CEETOX_H295R_CORTISOL: CeeTox H295R High-throughput Steroidogenesis Assay for Cortisol (AID 2283438; active = hit-call score of the fitted dose curve at least 0.9, where 1 is the maximum; inactive = score below 0.9;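 also: cortisol secreted into medium quantified by LC-MS/MS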). The settings on record: actives raise or lower the signal. In a few lines: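 Cortisol measured by HPLC-MS/MS after MTBE extraction of medium from H295R cells exposed 48 h to chemical (0.1% DMSO), following 48 h prestimulation with 10 uM forskolin. Viability assessed by MTT in the same wells.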

Assay [10] in a line: CEETOX_H295R_DOC: CeeTox H295R High-throughput Steroidogenesis Assay for DOC (AID 2283439; active = hit-call score of the fitted dose curve at least 0.9, where 1 is the maximum; inactive = score below 0.9). The settings on record: actives raise or lower the signal. In a few lines: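 11-Deoxycorticosterone quantified in medium by MTBE extraction and HPLC-MS/MS after 48 h chemical exposure (0.1% DMSO) of forskolin-primed (10 uM, 48 h) H295R cells. Same-well MTT viability; data fitted bidirectionally against DMSO.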

Assay [11] concerns the target Retinoic acid receptor RXR-alpha (Homo sapiens) (UniProt P19793). As to the kind of experiment: OT_NURR1_NURR1RXRa_1440: Odyssey Thera (OT) 24-hour HEK293T Protein Complementation Assay for Nurr1/retinoid X receptor (RXR) (AID 2283386). A digest of the protocol:
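Gain in fluorescence, fitted relative to DMSO, reflects Nurr1–RXRα association in HEK293T cells after 24 h dosing. Bait and prey are each linked to a reporter-protein fragment that reassembles on interaction.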

For assay [12], the target named is Bile acid receptor (Homo sapiens) (UniProt Q96RI1). Put plainly: OT_FXR_FXRSRC1_0480: Odyssey Thera (OT) 8-hour HEK293T Protein-Complementation Assay for Farnesoid X receptor/SRC-1 Co-activator (AID 2283383). In a few lines:
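Binding of FXR to coactivator SRC-1 was read as fluorescence from a reconstituted split reporter in HEK293T cells, 8 h after chemical addition. Only increases in signal versus DMSO were fit.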

The target is the same in assay [13]. As to the kind of experiment: OT_FXR_FXRSRC1_1440: Odyssey Thera (OT) 24-hour HEK293T Protein-Complementation Assay for Farnesoid X receptor/SRC-1 Co-activator (AID 2283384). A digest of the protocol:
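Protein-fragment complementation: FXR and SRC-1 fused to reporter fragments that reassemble on interaction, read by fluorescence intensity. Human HEK293T cells measured 24 h post-dose; positive-direction fit versus DMSO.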

Assay [14] concerns the target Estrogen receptor (Homo sapiens) (UniProt P03372). As to the kind of experiment: OT_ERa_GFPERaERE_0480: Odyssey Thera (OT) 8-hour HeLa Transcription Induction Assay for Estrogen Receptor (AID 2283381; active = hit-call score of the fitted dose curve at least 0.9, where 1 is the maximum; inactive = score below 0.9). In a few lines: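 Fluorescence microscopy with high-content image analysis measures ERE-driven GFP induction in HeLa cells at 8 h post-dose. Increases fitted against DMSO baseline.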

Assay [15] has the same target. Put plainly: OT_ERa_GFPERaERE_0120: Odyssey Thera (OT) 2-hour HeLa Transcription Induction Assay for Estrogen Receptor (AID 2283382). In a few lines: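 Fluorescence-microscopy images of the GFP-ERα/ERE reporter, scored by high-content image algorithms, give the readout. HeLa exposure lasted 2 h, and only signal increase over DMSO was fitted.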

Chain of Retinoic acid receptor RXR-alpha (Homo sapiens) (P19793 whole entry, looked up, the tested form may be a part): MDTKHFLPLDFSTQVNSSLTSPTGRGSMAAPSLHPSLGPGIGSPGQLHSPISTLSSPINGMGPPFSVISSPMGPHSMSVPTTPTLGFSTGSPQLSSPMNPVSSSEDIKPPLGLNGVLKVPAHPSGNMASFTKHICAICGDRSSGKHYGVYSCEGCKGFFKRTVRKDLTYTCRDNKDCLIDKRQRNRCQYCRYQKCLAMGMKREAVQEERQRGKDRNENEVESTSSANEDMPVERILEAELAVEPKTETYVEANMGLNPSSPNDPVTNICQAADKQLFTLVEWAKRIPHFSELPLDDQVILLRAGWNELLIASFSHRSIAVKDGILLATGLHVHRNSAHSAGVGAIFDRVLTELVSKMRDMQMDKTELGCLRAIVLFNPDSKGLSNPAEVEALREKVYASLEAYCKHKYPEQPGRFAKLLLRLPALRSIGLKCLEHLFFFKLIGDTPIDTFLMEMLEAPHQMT
Chain of Peroxisome proliferator-activated receptor gamma (Homo sapiens) (P37231 whole entry, looked up, the tested form may be a part): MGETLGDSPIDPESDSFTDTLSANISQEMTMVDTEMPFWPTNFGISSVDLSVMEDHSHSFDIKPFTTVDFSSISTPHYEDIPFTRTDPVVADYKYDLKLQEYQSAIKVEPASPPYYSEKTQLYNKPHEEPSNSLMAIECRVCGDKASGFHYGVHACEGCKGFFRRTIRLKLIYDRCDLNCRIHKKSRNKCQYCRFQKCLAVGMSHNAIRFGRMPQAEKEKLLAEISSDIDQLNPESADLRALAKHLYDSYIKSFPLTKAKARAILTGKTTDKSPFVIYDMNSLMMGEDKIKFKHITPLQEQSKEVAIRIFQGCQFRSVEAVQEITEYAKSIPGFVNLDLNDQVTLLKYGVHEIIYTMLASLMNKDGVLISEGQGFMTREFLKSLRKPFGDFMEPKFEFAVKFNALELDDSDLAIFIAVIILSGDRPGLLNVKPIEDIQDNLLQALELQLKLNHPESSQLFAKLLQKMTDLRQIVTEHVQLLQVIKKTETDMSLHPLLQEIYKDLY
Chain of Estrogen receptor beta (Homo sapiens) (Q92731 whole entry, looked up, the tested form may be a part): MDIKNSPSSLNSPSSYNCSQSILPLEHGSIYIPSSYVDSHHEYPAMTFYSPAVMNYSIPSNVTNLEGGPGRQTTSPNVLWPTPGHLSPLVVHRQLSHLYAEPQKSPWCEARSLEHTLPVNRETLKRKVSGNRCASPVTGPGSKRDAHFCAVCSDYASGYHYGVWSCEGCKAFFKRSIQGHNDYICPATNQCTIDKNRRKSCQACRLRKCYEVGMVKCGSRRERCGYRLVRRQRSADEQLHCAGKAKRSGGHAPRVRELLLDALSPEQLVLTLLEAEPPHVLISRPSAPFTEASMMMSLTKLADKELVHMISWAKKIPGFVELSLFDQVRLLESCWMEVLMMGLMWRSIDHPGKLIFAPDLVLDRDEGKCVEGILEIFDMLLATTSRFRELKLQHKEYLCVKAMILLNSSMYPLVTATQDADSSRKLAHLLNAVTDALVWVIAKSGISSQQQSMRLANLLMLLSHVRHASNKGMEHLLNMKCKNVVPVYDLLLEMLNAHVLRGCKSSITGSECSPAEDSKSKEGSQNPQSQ
Chain of Estrogen receptor (Homo sapiens) (P03372 whole entry, looked up): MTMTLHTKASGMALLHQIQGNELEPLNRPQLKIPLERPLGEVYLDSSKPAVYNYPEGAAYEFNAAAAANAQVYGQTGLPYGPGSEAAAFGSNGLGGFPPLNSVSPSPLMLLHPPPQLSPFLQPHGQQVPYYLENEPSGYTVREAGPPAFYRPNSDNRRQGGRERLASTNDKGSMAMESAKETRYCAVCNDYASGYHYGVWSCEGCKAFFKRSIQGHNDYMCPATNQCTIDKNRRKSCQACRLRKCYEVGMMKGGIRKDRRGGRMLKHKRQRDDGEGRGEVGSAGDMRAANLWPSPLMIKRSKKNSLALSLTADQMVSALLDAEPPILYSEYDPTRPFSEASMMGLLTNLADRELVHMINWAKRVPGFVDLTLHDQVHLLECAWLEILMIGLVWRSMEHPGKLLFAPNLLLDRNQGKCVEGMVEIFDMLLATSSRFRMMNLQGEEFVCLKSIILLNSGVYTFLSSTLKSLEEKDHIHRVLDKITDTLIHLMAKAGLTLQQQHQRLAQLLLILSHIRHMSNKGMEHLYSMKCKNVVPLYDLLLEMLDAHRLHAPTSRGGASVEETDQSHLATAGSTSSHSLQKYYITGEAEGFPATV
Chain of Bile acid receptor (Homo sapiens) (Q96RI1 whole entry, looked up): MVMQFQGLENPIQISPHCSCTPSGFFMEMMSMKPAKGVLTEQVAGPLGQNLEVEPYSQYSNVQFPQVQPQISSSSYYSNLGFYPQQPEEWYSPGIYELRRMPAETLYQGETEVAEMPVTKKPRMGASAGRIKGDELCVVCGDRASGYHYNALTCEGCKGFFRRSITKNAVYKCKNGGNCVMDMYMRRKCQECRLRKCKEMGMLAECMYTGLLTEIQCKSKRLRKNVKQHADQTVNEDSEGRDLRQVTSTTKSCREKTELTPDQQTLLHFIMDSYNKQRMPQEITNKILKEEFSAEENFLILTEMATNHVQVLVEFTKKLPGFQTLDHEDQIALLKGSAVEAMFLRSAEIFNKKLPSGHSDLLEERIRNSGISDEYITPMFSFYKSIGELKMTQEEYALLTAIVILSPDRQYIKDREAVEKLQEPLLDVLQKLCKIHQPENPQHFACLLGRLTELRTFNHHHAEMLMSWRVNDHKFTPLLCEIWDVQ

The AC50 is the midpoint of the concentration-response curve, whichever way the signal moves. For `CC(C)CC(C)(O)C#CC(C)(O)CC(C)C` (configuration not stated), the result in assay [1], in assay [2], in assay [3], in assay [4], in [6] and in [7] was inactive. The outcome in assay [8], in assay [9] and in [10] was inactive. In addition, in [5], the AC50 was 68.2 µM (active).
For the compound `CC(=O)OCCC(C)C`, the result in [1], in assay [2], in [11], in [3] and in assay [4] was inactive.
As for `CC(C)CCCCCCCOC(=O)CCCCC(=O)OCCCCCCCC(C)C`, the result in assay [12], in assay [13], in [11], in assay [3] and in assay [4] was inactive.
Turning to `CCOC(=O)c1ccc(C2CCC(NC[C@H](O)COc3ccc(O)c(NS(C)(=O)=O)c3)CC2)cc1` (some centres not stated), the AC50 in assay [13] is 28.8 µM (active); in assay [11], 10.4 µM (active); in [5] it was 2.78 µM (active); in assay [6], 2.95 µM (active); in assay [7] it was 5.6 µM (active); in assay [8], 9.35 µM (active). Also, the AC50 in assay [10] is 2.84 µM (active). For the same compound, the result in assay [3], in assay [4] and in assay [9] was inactive.
In the case of `CCCCC(CC)COC(=O)CCCCCCCCC(=O)OCC(CC)CCCC` (configuration not stated), the outcome in assay [14], in assay [15], in [12], in [13], in assay [2] and in assay [11] was inactive. Also, the compound was called inactive in assay [3] and in assay [4].
As for `CC(C)c1cccc(C(C)C)c1N1C(=O)c2ccc(O)cc2C1=O`, the AC50 in assay [12] was 20.7 µM (active); in assay [13], 2.63 µM (active); in assay [2], 35.4 µM (active); in [6], 32.5 µM (active); in assay [7], 31.7 µM (active); in [9], 27.1 µM (active). Further, the AC50 in assay [10] is 16.7 µM (active). The outcome in assay [2], in assay [11], in [3], in assay [4] and in assay [8] was inactive.
Take `On1ccccc1=S`: the compound was classed as inactive in assay [1], in [2], in assay [11], in assay [3] and in [4].
Consider `CNCc1ccc(NC(=O)c2c[nH]c3c2C(=O)CCC3)cc1`, for which the compound was called inactive in assay [1], in assay [2], in assay [11], in assay [3] and in [4].
`CC1=CC(=O)CC(C)(C)C1`: the call in assay [2], in assay [11], in assay [3], in [4], in assay [5] and in assay [6] was inactive. The compound was classed as inactive in [7], in [8], in assay [9] and in assay [10].
Take `Nc1ccc(Nc2ccccc2)cc1`: the compound was classed as inactive in [14], in assay [15], in assay [2], in [11], in assay [3] and in assay [4]. The result in assay [5] and in [8] was inactive. The concentration at half-maximal activity (AC50) is 83.7 µM (active) in [6], 13.9 µM (active) in assay [7], 65.8 µM (active) in assay [9] and 4.03 µM (active) in assay [10].
For the compound `O=C(O)CC(O)C(=O)O` (configuration not stated), the compound was classed as inactive in assay [1], in assay [2], in assay [11], in assay [3] and in [4].
